PubChem BioAssay AID1671189 (National Center for Advancing Translational Sciences (NCATS), 2021)
Several values for one entry are separate records, joined by “and”; a condition that tells them apart may be missing. Equal entries are not always repeated. The campaign covered roughly 1,100 compounds. About 70 (6%) were called active. About 22% were inconclusive and are not listed. This is one part of a sample in which actives are shown more often than they occur. Calls follow the shape of the dose curve; as a rule, active = well fitted curve in the direction sought with a large enough effect; inconclusive = small, poorly fitted or top-dose-only effect, or another doubt; inactive = no such curve, though single readings can be large or run the other way.

Molecular target: Polyunsaturated fatty acid lipoxygenase ALOX12 (Homo sapiens) (UniProt P18054)
Assay: Confirmatory qHTS assay for inhibitors of human arachidonate 12S-lipoxygenase (ALOX12): Round 2
Details: purified human 12-LOX, xylenol orange absorbance; series mostly up to 125 µM
How it was run: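 Activity was measured as hydroperoxide formation via ferrous/xylenol orange, taking the 573 nm to 405 nm absorbance ratio. Reaction: 40 uM arachidonic acid, 30 min at room temperature, after 15 min compound preincubation with 150 nM enzyme, pH 7.0 Hepes buffer.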
Potency is read from the fitted curve at half-maximal effect.

Polyunsaturated fatty acid lipoxygenase ALOX12 (Homo sapiens), sequence (P18054 whole entry, looked up): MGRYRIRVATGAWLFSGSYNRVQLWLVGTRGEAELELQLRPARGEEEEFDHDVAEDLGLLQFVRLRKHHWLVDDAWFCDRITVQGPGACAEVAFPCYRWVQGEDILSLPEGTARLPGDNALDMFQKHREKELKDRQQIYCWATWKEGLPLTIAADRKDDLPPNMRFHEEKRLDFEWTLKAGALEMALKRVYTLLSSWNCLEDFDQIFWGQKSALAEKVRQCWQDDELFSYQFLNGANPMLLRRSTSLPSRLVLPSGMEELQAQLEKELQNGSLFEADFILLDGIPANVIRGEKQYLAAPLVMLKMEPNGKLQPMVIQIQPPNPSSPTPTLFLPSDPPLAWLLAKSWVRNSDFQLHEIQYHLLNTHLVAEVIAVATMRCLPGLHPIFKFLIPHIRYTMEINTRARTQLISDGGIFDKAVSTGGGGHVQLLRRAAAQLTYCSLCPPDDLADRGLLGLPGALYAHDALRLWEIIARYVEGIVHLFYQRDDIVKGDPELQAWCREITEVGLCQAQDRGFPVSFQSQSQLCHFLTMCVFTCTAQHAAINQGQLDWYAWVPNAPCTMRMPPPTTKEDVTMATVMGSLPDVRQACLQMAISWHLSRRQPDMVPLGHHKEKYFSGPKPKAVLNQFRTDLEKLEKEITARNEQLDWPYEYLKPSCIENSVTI

Potency, active:
O=C(Nc1ccc(Oc2ccccc2)cc1)O[C@@H]1CO[C@H]2[C@@H]1OC[C@@H]2NS(=O)(=O)c1ccc(Cl)cc1 5.01 µM, CCC(=O)NC(c1cc(Cl)c2cccnc2c1O)C1CC1 (stereo unspecified) 12.2 µM, CC(=O)N1CCC(C(=O)N2CCC3(CC2)NC(=O)N(c2cccc(Cl)c2)N3)CC1 12.6 µM, O=C1Nc2ccccc2CN(CC2CCCCC2)C12CCNCC2 49.4 µM, Nc1cc(-c2ccccc2)ccc1O 0.273 µM, Cc1cc(C)c(CN2CCC3(Cc4ccccc4CNC3=O)C2)c(C)c1 (stereo unspecified) 0.879 µM, O=[S+]([O-])(Nc1ccc(N2CCNCC2)cc1)c1ccc(NCc2ccc(Br)cc2O)cc1 21.7 µM, O=C1NCc2ccccc2CC12CCN(Cc1ccc(Br)cc1)C2 (stereo unspecified) 17.5 µM, O=C1N[C@@H]2CCN(S(=O)(=O)c3ccc(Cl)cc3)[C@@H]2C(=O)N1c1ccc(Oc2ccccc2)cc1 7.94 µM, Cc1ccc(-c2cc(-c3ccc(C)o3)nc(N)c2C#N)cc1 3.06 µM, O=C(c1cc(-c2ccco2)nn1-c1cccc(Cl)c1)N1CCCCC1 9.68 µM, CCC(=O)NC(c1cccs1)c1cc(Cl)c2cccnc2c1O (stereo unspecified) 1.93 µM and 4.85 µM and 2.43 µM, O=C(c1ccc(Cl)cc1)N1CC2(CCCN(Cc3ccc(Cl)cc3)C2)Cc2ccccc21 (stereo unspecified) 4.94 µM, CCC(=O)NC(c1ccco1)c1cc(Cl)c2cccnc2c1O (stereo unspecified) 2.17 µM, CC(=O)NCc1cc(Cl)c2cccnc2c1O 1.93 µM, CCOC(=O)Cn1c(=O)n(-c2ccccc2OC)c2nc(-c3cccc(F)c3)nc(C(N)=O)c21 4.4 µM, COc1ccccc1CNC(=O)Nc1cccs1 21.7 µM, O=C(c1ccc(Cl)cc1)N1CC2(CCN(Cc3ccc(Cl)cc3)C2)Cc2ccccc21 (stereo unspecified) 1.56 µM, COc1cccc(CNc2ccc([S+](=O)([O-])Nc3cc4ccccc4s3)cc2)c1O 19.3 µM, O=C1NCc2ccccc2CC12CCN(Cc1ccc(Cl)cc1)C2 (stereo unspecified) 27.5 µM, O=C1NCc2ccccc2CC12CCN(Cc1ccc(Oc3ccccc3)cc1)C2 (stereo unspecified) 55.5 µM

Potency, inactive:
O=C(c1ccc(C(F)(F)F)cc1)N1CCC2(CC1)C(=NC1CCCCC1)NC(=O)N2c1cc(F)cc(F)c1, CCOc1ccc(CN2CCC3(Cc4ccccc4CNC3=O)C2)cc1 (stereo unspecified), CCn1cc(-c2ccc(C)cc2)cc1C(=O)N1CCN(c2ccccn2)CC1, NCc1ccc(-c2cccc(O)c2)cc1, O=C(c1ccccc1)N1CCn2c(nn(-c3cccc(Cl)c3)c2=O)C1, c1ccc(NCCN2CCCC2)cc1, CN1CC(=O)N(C2CCNCC2)Cc2c(NC3CCCCC3)ncnc21, CCCC(=O)N1Cc2ccccc2CC2(CCN(Cc3ccc(O)cc3)C2)C1 (stereo unspecified), O=C1NCc2ccccc2CC12CCN(Cc1cc(O)cc(O)c1)C2 (stereo unspecified), O=C(O)c1ccc(-c2cnccn2)cc1, CC(=O)N1Cc2ccccc2OC2(CCN([S+](C)(=O)[O-])CC2)C1, CCOCCCNc1ncnc2c1CN(C1CCCNCC1)C(=O)CN2C (stereo unspecified), N#Cc1cc2nc(O)c(O)nc2cc1[N+](=O)[O-], CNCCN1C(=O)CC[C@H]2CN(C(=O)c3ccc(Cl)cn3)CC[C@H]21, CC(=O)N1CCN(C(=O)CSCC(=O)O)C[C@H]1C(=O)N[C@H]1CCCNC1=O, NCc1ccc(-c2cccc(Cl)c2)cc1, O=C(c1cc(C2CC2)nc2onc(C3CCCNC3)c12)N1CCCCC1 (stereo unspecified), CCOc1cccc(CN2CCC3(Cc4ccccc4CNC3=O)C2)c1 (stereo unspecified), O=C(c1ccc(C(F)(F)F)cc1)N1CCc2nc(C3CC3)nc(-c3ccc(Cl)cc3)c2C1, Cc1ccc(CN2CCc3oc(C)c(C(=O)N4CCSCC4)c3C2)cc1, Cc1cc(C(=O)NCc2ccc(F)cc2)c2c(C3CCNC3)noc2n1 (stereo unspecified), O=C(OCC#CCSc1nnc(-c2cccc3ccccc23)o1)c1sccc1Cl, O=C1NCc2ccccc2CC12CCN(Cc1cccc(Br)c1)C2 (stereo unspecified), Cc1ccc(CN2CCC3(Cc4ccccc4CNC3=O)C2)cc1C (stereo unspecified), N[C@@H]1CC[C@H](C(=O)N2CCC(c3nccn3Cc3ccncc3)CC2)C1, c1cc(NCCN2CCCC2)ccn1, CCCC(=O)N1Cc2ccccc2CC2(CCN(Cc3ccccc3)CC2)C1, C[C@]1(CO)[C@H]2Cc3sc(NC(=O)c4ccnc(Cl)c4)nc3[C@@H](CC(=O)O)[C@]2(C)CC[C@H]1O, O=c1n(-c2cccc(Cl)c2)nc2n1CCN([S+](=O)([O-])c1ccccc1)C2, O=C1NCc2ccccc2CC12CCN(Cc1ccc(Cl)cc1)CC2, CC(=O)NCCC(=O)N1Cc2ccccc2CC2(CCCN2CC2CCNCC2)C1 (stereo unspecified), O=C(c1ccc(Cl)cc1)N1CC2(CCCN(Cc3ccccn3)C2)Cc2ccccc21 (stereo unspecified), NCc1cccc(-c2cc(C(F)(F)F)ccc2Cl)c1, CC1CCCN(c2ncnc3c2CN(C2CCCNCC2)C(=O)CN3C)C1 (stereo unspecified), O=C1NCc2ccccc2CC12CCN(Cc1ccc(Cl)o1)C2 (stereo unspecified), CN1CC(=O)N(C2CCNC2)Cc2c(NCC3(O)CCCCC3)ncnc21 (stereo unspecified), COc1ccc(CNc2ncnc3c2CN(C2CCCNCC2)C(=O)CN3C)cc1 (stereo unspecified), CN1CC(=O)N(C2CCCNC2)Cc2c(NC3CCC3)ncnc21 (stereo unspecified), O=C1CCN(C(=O)[C@@H]2CCCN2Cc2ccc(C(F)(F)F)cc2)CCCCCCN1, CC(=O)N1CC2(CCCN(CC3CCCCC3)C2)Cc2ccccc21 (stereo unspecified), O=C(C1CCCC1)N1Cc2ccccc2CC2(CCN(Cc3cccnc3)C2)C1 (stereo unspecified), COc1ccc(C(=O)N2CC(Oc3ccc4c(c3)OCO4)C2)cc1, C=CCNC(=O)[C@@H]1Cc2cn(CC#CC)c3cccc(c23)[C@H](CC(C)C)N1, O=C(c1cc(C2CC2)nc2onc(C3CCCN3)c12)N1CCC(F)CC1 (stereo unspecified), CC(C)(N)C(=O)N1CCCC(N2CCN(Cc3ccc4c(c3)OCO4)CC2)C1 (stereo unspecified), O=C(c1cc(C2CC2)nc2c1c(C1CCCN1)nn2-c1ccccc1)N1CCC(F)CC1 (stereo unspecified), CN1CC(=O)N(C2CNC2)Cc2c(NC3CC3)ncnc21, O=C(OCC#CCSc1nnc(-c2cccc3ccccc23)o1)c1ccsc1, Nc1ccccc1CN1CCCC2(Cc3ccccc3CNC2=O)C1 (stereo unspecified), O=C(NCc1ccncc1)c1cc(C2CC2)nc2c1c(C1CCCN1)nn2-c1ccccc1 (stereo unspecified), O=C(Nc1ccccc1)O[C@@H]1CO[C@H]2[C@@H]1OC[C@@H]2n1nnnc1SCc1ccco1, C[S+](=O)([O-])N1Cc2ccccc2OC2(CCN(C(=O)c3ccc(N)nc3)CC2)C1, CC(=O)NC(c1cccs1)c1cc(Br)c2cccnc2c1O (stereo unspecified), Cc1ccc(-c2ccccc2CN)c(C)c1, CCC(=O)N1Cc2ccccc2CC2(CCN(Cc3ccncc3)CC2)C1, O=C(O)CCCC(=O)N1Cc2ccccc2CC2(CCCN2Cc2ccccc2)C1 (stereo unspecified), CNc1nnc(-c2cccc3ccccc23)s1, CCCCN1C(=O)[C@@H]2C[C@@H](O)CN2C2(CN(Cc3cnc[nH]3)C2)C1=O, C[S+](=O)([O-])N1CC2(Cc3ccccc3NC2=O)C1, O=C1NCc2ccccc2CC12CCN(Cc1ccccc1Cl)C2 (stereo unspecified), O=C(CCC[C@H]1NC[C@@H]2CC1CN(Cc1ccccc1)C2)NCc1ccc(F)cc1, Cc1ccc(CN2CCC3(CC2)Cc2ccccc2CNC3=O)cc1C, CNc1oc(-c2ccc(Cl)c(Cl)c2)nc1C#N, COc1ccc(N2CC3CCC(C2)N3C(C)=O)cc1, CNC(C)c1cccc(OC)c1 (stereo unspecified), CCC(=O)NC(c1ccco1)c1cc(Cl)c2cccnc2c1OC (stereo unspecified), CNc1oc(C2CCCC2)nc1C#N, Cc1cccc(-c2cnc3n[nH]c(-c4ccc5c(c4)OCO5)c3n2)c1, CCC(C)Cn1c(/C=C/c2ccccc2)nc2ccccc21 (stereo unspecified), O=C(C1CCCC1)N1Cc2ccccc2CC2(CCN(Cc3ccncc3)C2)C1 (stereo unspecified), OC1(CN2CCN(c3nccs3)CC2)CCCNC1 (stereo unspecified), CN1C(=O)[C@@H]2C[C@@H](CN2C2CCCC2)Oc2ccccc21, Cc1ccc(CCN2CCCCC23Cc2ccccc2CN(C(=O)CCCC(=O)O)C3)cc1 (stereo unspecified), Cc1cc(C)cc(CN2CCC3(Cc4ccccc4CNC3=O)C2)c1 (stereo unspecified), COC(=O)[C@H](c1ccccc1Cl)N1CCc2sccc2C1, c1ccc(COCCCc2cnc[nH]2)cc1, Cc1ccc(C(=O)N2CCn3c(nnc3C3CCNCC3)C2)cc1, CN1CCC2(Cc3ccccc3CN(C(=O)Cc3cccc(Cl)c3)C2)C1 (stereo unspecified), O=C1NCc2ccccc2CC12CCN(Cc1ccc(F)c(Cl)c1)CC2, O=C1Nc2ccccc2C12CCN(Cc1ccccc1)C2 (stereo unspecified), COc1cccc(CC(=O)N2CC(CO)C3(CCNCC3)C2)c1 (stereo unspecified), CN1CC(=O)N(C2CCCNC2)Cc2c(NC3CCCCCC3)ncnc21 (stereo unspecified), O=C(N1CCCC1)N1CCn2c(nnc2-c2cncc(Br)c2)C1, N#Cc1ccc(CN2CCn3c(nn(-c4cccc(Cl)c4)c3=O)C2)cc1, CC(=O)N1Cc2ccccc2CC2(CCN(Cc3ccncc3)C2)C1 (stereo unspecified), N#Cc1ccc(CN2CCC3(CN[S+](=O)([O-])c4cnccc4O3)C2)cc1 (stereo unspecified), Cn1nc(C2CCNC2)c2c(C(=O)NC3CC3)cc(C3CC3)nc21 (stereo unspecified), O=c1[nH]c(C2CCCN(Cc3ccc(-c4cc(F)cc(F)c4)cc3)C2)nc2ccc(F)cc12 (stereo unspecified), COCCNC(=O)c1cc(C)nc2onc(C3CCCNC3)c12 (stereo unspecified), CN1CC(=O)N(C2CCCNC2)Cc2c(NCC3CCCCCC3)ncnc21 (stereo unspecified)
